# Reference: PubChem BioAssay AID602123 (The Scripps Research Institute Molecular Screening Center, 2011)
# Screen size: about 360,000 compounds; about 1,500 (0.42%) were called active. The entries come from a sample that favours actives as a whole. A number with no mark means an inactive call. No stated cut-off is given here; in the data, active means inhibition above about 13% (passing the limit was not always enough); inactive means the rest.
# Target: Lon protease (Escherichia coli (strain K12)) (UniProt P0A9M0)
# Experiment: inhibitors of E. coli Lon protease, primary screen, biochemical, fluorescence polarization (AID 602123);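 further: 0% = enzyme with probe and DMSO and 100% = no enzyme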
# Settings: purified E. coli Lon protease, at 7.94 µM, active compounds read high
# Chain of Lon protease (Escherichia coli (strain K12)) (P0A9M0 whole entry, looked up): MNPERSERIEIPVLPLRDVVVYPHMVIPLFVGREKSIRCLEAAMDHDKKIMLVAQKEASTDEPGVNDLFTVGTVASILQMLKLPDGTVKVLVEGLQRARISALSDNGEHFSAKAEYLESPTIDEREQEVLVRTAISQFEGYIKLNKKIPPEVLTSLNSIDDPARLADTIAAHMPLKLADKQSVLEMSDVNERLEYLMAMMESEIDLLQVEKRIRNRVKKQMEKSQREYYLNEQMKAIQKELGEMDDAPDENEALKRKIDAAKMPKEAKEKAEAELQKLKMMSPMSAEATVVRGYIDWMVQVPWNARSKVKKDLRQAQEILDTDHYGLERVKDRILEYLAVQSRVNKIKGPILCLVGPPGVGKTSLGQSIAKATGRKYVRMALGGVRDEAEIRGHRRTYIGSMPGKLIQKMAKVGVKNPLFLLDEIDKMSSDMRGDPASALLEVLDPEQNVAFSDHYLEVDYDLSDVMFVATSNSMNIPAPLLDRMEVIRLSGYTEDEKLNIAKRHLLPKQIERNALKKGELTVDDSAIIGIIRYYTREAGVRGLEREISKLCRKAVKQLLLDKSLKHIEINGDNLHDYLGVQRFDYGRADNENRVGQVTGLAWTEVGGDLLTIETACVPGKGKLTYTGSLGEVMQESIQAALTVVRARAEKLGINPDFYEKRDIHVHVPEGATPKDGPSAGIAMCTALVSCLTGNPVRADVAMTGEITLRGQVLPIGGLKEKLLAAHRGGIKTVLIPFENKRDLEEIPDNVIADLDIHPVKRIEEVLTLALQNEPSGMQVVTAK
row,SMILES,inhibition
1,O=C(CN1CCCSc2ccccc21)N1CCN(S(=O)(=O)c2ccccc2)CC1,4.26%
2,CC1(C)CC(N2CCN(C(c3ccccc3)c3ccccc3)CC2)=CC(=[N+]2CCCCC2)C1,-3.99%
3,O=C(C1CCCO1)N1CCN(C(=S)NC2CC2)CC1 (configuration not stated),-2.14%
4,CSCCC(NS(=O)(=O)/C=C/c1ccccc1)C(=O)N1CCC(C)CC1 (configuration not stated),-1.94%
5,CC/C(C)=N/Nc1nc2sc3c(c2c(=O)[nH]1)CC(C)(C)OC3,20.9% (active)
6,O=C(COc1ccc(/C=N/NS(=O)(=O)c2ccccc2)cc1)NCCc1ccccc1,-5.95%
7,Cc1ccc(Cc2c(-c3ccco3)nc3ccc(Cl)cn23)cc1,-7.56%
8,COC(=O)c1cccc(N(C(=O)c2ccco2)C(C(=O)NC2CCCC2)c2ccco2)c1 (configuration not stated),-3.87%
9,Cc1ccn(C(CC(=O)c2ccc(Br)cc2)C(=O)O)n1 (configuration not stated),5.2%
10,COCCCNC(=S)NC(=O)c1ccc([N+](=O)[O-])cc1,-1.2%
11,Cc1cccn2c(=O)c3cc(C#N)c(=O)n(CCCN4CCOCC4)c3nc12,-13.8%
12,CC1CC(=S)Nc2ccccc2N1Cc1ccccc1 (configuration not stated),6.5%
13,O=C(CSc1n[nH]c(-c2cccnc2)n1)Nc1ccnc2ccccc12,-1.63%
14,COC(=O)C1=C(C(=O)c2ccc(C)cc2)C(c2ccccc2)n2nnnc2N1 (configuration not stated),-7.42%
15,COc1ccc(N2CCN(C3CCCCC3NS(=O)(=O)c3ccccc3)CC2)cc1 (configuration not stated),17.2% (active)
16,C=CCN1CCN(C(=O)CCCc2ccccc2)CC1,-7.13%
17,CN(C)c1ccc(C2N(C)C(=O)c3ccccc3N2C)cc1 (configuration not stated),-1.4%
18,CCCn1c(SCC(=O)c2ccc3c(c2)OCCO3)nnc1C(C)C,3.55%
19,Cc1ccn2cc(-c3nonc3C)cc2c1,25.1% (active)
20,COc1ccc(NCc2nnc(SCc3ccccc3)n2-c2ccc(OC)cc2)cc1,-3.02%
21,COc1ccc(Nc2nc(-c3cccnc3)nc3ccccc23)cn1,51.2% (active)
22,COc1ccc(C)cc1S(=O)(=O)Nc1cc2c3c(c1)CCC(=O)N3CCC2,0.26%
23,Cc1ccc(-n2c(=O)c(C#N)cc3c(=O)n4ccccc4nc32)cc1C,-8.16%
24,CC(=O)Nc1ccc(NC(=S)NC(=O)c2ccc([N+](=O)[O-])c(C)c2)cc1,-3.89%
25,CC(C)c1nc2sc3c(c2c(=O)n1N)CC(C)(C)OC3,-4.29%
26,c1ccc(-c2ccc3c(c2)NC(C2Nc4cc(-c5ccccc5)ccc4O2)O3)cc1 (configuration not stated),-3.71%
27,CCn1c(CSc2nncn2-c2ccc(OC)cc2)nc2cc(S(=O)(=O)N(C)C)ccc21,3.36%
